Out of some 16,000 compounds screened, about 240 (1.5%) were called active. Rule as the data show it: active = activation above about 80%; inactive = the rest. Many of the other results were omitted from the sample, so actives are more common in it than they were.
Target: Sphingosine 1-phosphate receptor 1 (Homo sapiens) (UniProt P21453)
Assay: activates the human S1P1 receptor (AID 1044)
Conditions: S1P1 agonist cell-based reporter assay; at 4.5 µM; hits give high values

Sequence of Sphingosine 1-phosphate receptor 1 (Homo sapiens) (P21453 whole entry, looked up): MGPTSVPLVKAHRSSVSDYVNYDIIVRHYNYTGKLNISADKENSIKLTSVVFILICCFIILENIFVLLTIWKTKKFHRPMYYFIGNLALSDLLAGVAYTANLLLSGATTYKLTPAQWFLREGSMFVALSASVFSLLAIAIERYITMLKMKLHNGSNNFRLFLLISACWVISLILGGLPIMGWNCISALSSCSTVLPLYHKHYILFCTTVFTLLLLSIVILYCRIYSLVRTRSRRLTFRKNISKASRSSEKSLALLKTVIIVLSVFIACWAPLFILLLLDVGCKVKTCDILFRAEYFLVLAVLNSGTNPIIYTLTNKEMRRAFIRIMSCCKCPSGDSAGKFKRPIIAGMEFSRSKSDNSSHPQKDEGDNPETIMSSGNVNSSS

activation, active:
COc1cccc(NC(=S)NNC(=S)NC2CC3CCC2C3)c1 (stereo unspecified) 97.7%, COC(=O)CCN1CCc2cc(N=Nc3ccc(C(F)(F)F)cc3)ccc21 99.2%

activation, inactive:
O=C(CCN1CCN(C(c2ccccc2)c2ccccc2)CC1)c1ccccc1 1.07%, N#Cc1cn(C2CCCCC2)c(=O)[nH]c1=O 15.6%, COc1cccc(C(=O)c2sc3nsc(SCc4ccc(F)cc4)c3c2N)c1 50.7%, O=C1CSC(=S)N1c1ccc(N2CCCCCC2)c(N2C(=O)CSC2=S)c1 0.84%, CN(C)/C=N/NC(=O)c1nc(-c2cccc(-n3cccc3)c2)no1 -6.62%, O=C(NCCO)NCCSc1ccc(F)cc1 -13.1%, N#CCCSc1sc(=S)sc1SCCC#N 2.11%, Cn1nc(-c2ccccc2)cc1N -14.4%, Cc1nc(C(=O)NNC(=S)Nc2ccccc2C(F)(F)F)cs1 -8.43%, O=C(CSc1nnc(-c2ccncc2)n1Cc1ccccc1)Nc1nnc(-c2ccco2)s1 4.05%, O=S(=O)(c1ccccc1)c1cc(C(F)(F)F)cc(C(F)(F)F)c1 1.62%, O=C(NNc1ccc(C(F)(F)F)cn1)c1ccccc1Cl -0.55%, O=C(Nc1ccccc1)O/N=C1/CCCc2occc21 -2.45%, O=[N+]([O-])c1ccc(-c2nnnn2Cc2c(Cl)cccc2Cl)cc1 38.8%, CS/C(N)=N/N=C/c1cccs1 -0.53%, S=C(Nc1cccnc1)N1CCCN(Cc2ccc(Cl)cc2Cl)CC1 14.2%, CC(=O)c1cc([N+](=O)[O-])c(NC2CCCCC2)s1 -14.1%, N#Cc1ccc(N2CCSCC2)cc1[N+](=O)[O-] -27.1%, CCOC(=O)c1c(NC(=S)NC)sc2c1CCCC2 -16.5%, O=C1c2ccc3c4c(ccc(c24)C(=O)N1c1ccccc1)C(=O)N(c1ccccc1)C3=O -6.17%, O=C(O)c1ccccc1Nc1ccccc1F 2.49%, CCOC(=O)c1c(C)csc1NC(=O)CC(=O)C(F)(F)F 12.6%, OC1(C#Cc2ccccc2)CCN(Cc2ccccc2)CC1 -10.7%, c1ccc2sc(-c3csc(-c4ccc5c(c4)OCCO5)n3)nc2c1 7.46%, NS(=O)(=O)c1ccc(Oc2c(Cl)cccc2[N+](=O)[O-])cc1 -8.03%, CN1CCN(c2ccc(NC(=O)c3ccccc3)cc2)CC1 15.7%, Fc1ccc(Oc2nc(Oc3ccc(F)cc3)nc(N3CCSCC3)n2)cc1 -33.1%, Cc1nc(C(F)(F)F)ccc1NC(=O)/C=C\C(=O)O -31%, COC(=O)c1sccc1Oc1ccc(Cl)cc1[N+](=O)[O-] 13.2%

Source: PubChem BioAssay AID1044 (The Scripps Research Institute Molecular Screening Center, 2008)
